Assay results: PubChem BioAssay AID1159580 (chemical genetic matrix, 2015)
Hit rate of the full screen: of about 5,500 compounds, about 2,000 (36%) were called active. About 18% were inconclusive and are not listed. No stated cut-off is given here; in the data, active means normalized growth mostly below about 0.91 (no sharp cut-off); inconclusive means no clear call, values can overlap the other calls; inactive means mostly above about 0.92. The list shows a part of the results.

Test: chemical genetic growth profiling, strain panel (AID 1159580);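 further: tested at 20 µM; growth read once vehicle control cultures reached saturation at 30 °C; 1 = growth at the plate median or of vehicle wells; lower values mean less growth of the strain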
Settings: growth OD

Measured: normalized growth

COC(=O)C(C)c1ccc(C(=O)c2cccs2)cc1 (configuration not stated)
inactive: S. cerevisiae deletion strains, locus YJR075W, strain HOC1, active compounds read low 1.07 | S. cerevisiae deletion strains, locus YKL009W, strain mrt4, active compounds read low 0.905 | S. cerevisiae deletion strains, locus YKL068W, active compounds read low 0.967 | S. cerevisiae deletion strains, locus YKL085W, strain MDH1 (second series), active compounds read low 0.941 | S. cerevisiae deletion strains, locus YKL085W, strain MDH1, active compounds read low 0.941 | S. cerevisiae deletion strains, locus YKL160W, strain elf1, active compounds read low 1 | S. cerevisiae deletion strains, locus YKL190W, strain CNB1, active compounds read low 0.997 | S. cerevisiae deletion strains, locus YKR001C, strain vps1, active compounds read low 0.936 | S. cerevisiae deletion strains, locus YKR026C, strain gcn3, active compounds read low 1 | S. cerevisiae deletion strains, locus YKR091W, strain srl3, active compounds read low 1.01 | S. cerevisiae deletion strains, locus YLL001W, strain dnm1, active compounds read low 1.01 | S. cerevisiae deletion strains, locus YLL026W, active compounds read low 1.01 | S. cerevisiae deletion strains, locus YLL041C, strain sdh2, active compounds read low 1.01 | S. cerevisiae deletion strains, locus YLR027C, strain aat2, active compounds read low 1.01 | S. cerevisiae deletion strains, locus YLR039C, strain RIC1, active compounds read low 0.862 | S. cerevisiae deletion strains, locus YLR058C, strain SHM2, active compounds read low 0.989 | S. cerevisiae deletion strains, locus YLR102C, strain apc9, active compounds read low 0.966 | S. cerevisiae deletion strains, locus YLR113W, strain HOG1, active compounds read low 0.943 | S. cerevisiae deletion strains, locus YLR221C, strain rsa3, active compounds read low 0.978 | S. cerevisiae deletion strains, locus YLR258W, strain gsy2, active compounds read low 1.02 | S. cerevisiae deletion strains, locus YLR262C, strain YPT6 (second series), active compounds read low 0.998 | S. cerevisiae deletion strains, locus YLR262C, strain YPT6, active compounds read low 0.842 | S. cerevisiae deletion strains, locus YLR268W, strain sec22, active compounds read low 0.956 | S. cerevisiae deletion strains, locus YLR320W, strain mms22, active compounds read low 1.01 | S. cerevisiae deletion strains, locus YLR330W, strain CHS5, active compounds read low 0.979 | S. cerevisiae deletion strains, locus YLR342W, strain FKS1 (second series), active compounds read low 0.881 | S. cerevisiae deletion strains, locus YLR342W, strain FKS1, active compounds read low 1.02 | S. cerevisiae deletion strains, locus YLR357W, strain rsc2, active compounds read low 1.02 | S. cerevisiae deletion strains, locus YLR370C, strain arc18, active compounds read low 1.01 | S. cerevisiae deletion strains, locus YLR371W, strain rom2, active compounds read low 0.958 | S. cerevisiae deletion strains, locus YLR384C, strain iki3, active compounds read low 1.01 | S. cerevisiae deletion strains, locus YLR418C, strain cdc73, active compounds read low 1.06 | S. cerevisiae deletion strains, locus YML016C, strain PPZ1, active compounds read low 0.993 | S. cerevisiae deletion strains, locus YML032C, strain rad52, active compounds read low 0.934 | S. cerevisiae deletion strains, locus YML120C, strain ndi1, active compounds read low 1.01 | S. cerevisiae deletion strains, locus YML124C, strain tub3, active compounds read low 0.958 | S. cerevisiae deletion strains, locus YMR058W, strain fet3, active compounds read low 1.01 | S. cerevisiae deletion strains, locus YMR078C, strain ctf18, active compounds read low 0.934 | S. cerevisiae deletion strains, locus YMR125W, strain sto1, active compounds read low 1.02 | S. cerevisiae deletion strains, locus YMR129W, active compounds read low 1.01 | S. cerevisiae deletion strains, locus YMR205C, strain PFK2, active compounds read low 1.01 | S. cerevisiae deletion strains, locus YMR223W, strain ubp8, active compounds read low 0.913 | S. cerevisiae deletion strains, locus YMR231W, strain pep5, active compounds read low 0.996 | S. cerevisiae deletion strains, locus YMR263W, strain SAP30, active compounds read low 1.01 | S. cerevisiae deletion strains, locus YMR307W, strain GAS1, active compounds read low 0.973 | S. cerevisiae deletion strains, locus YNL067W, strain RPL9B, active compounds read low 0.988 | S. cerevisiae deletion strains, locus YNL071W, strain lat1, active compounds read low 1.01 | S. cerevisiae deletion strains, locus YNL128W, strain TEP1, active compounds read low 1.03 | S. cerevisiae deletion strains, locus YNL153C, strain GIM3, active compounds read low 1.02 | S. cerevisiae deletion strains, locus YNL183C, strain NPR1, active compounds read low 0.912 | S. cerevisiae deletion strains, locus YNL209W, strain ssb2, active compounds read low 1.01 | S. cerevisiae deletion strains, locus YNL233W, strain BNI4, active compounds read low 1.01 | S. cerevisiae deletion strains, locus YNL248C, strain rpa49, active compounds read low 1 | S. cerevisiae deletion strains, locus YNL250W, strain rad50, active compounds read low 0.976 | S. cerevisiae deletion strains, locus YNL271C, strain bni1, active compounds read low 0.939 | S. cerevisiae deletion strains, locus YNL298W, strain CLA4, active compounds read low 0.932 | S. cerevisiae deletion strains, locus YNL322C, strain KRE1 (second series), active compounds read low 1.01 | S. cerevisiae deletion strains, locus YNL322C, strain KRE1, active compounds read low 0.991 | S. cerevisiae deletion strains, locus YNR049C, strain mso1, active compounds read low 1.02 | S. cerevisiae deletion strains, locus YNR052C, strain pop2, active compounds read low 0.945 | S. cerevisiae deletion strains, locus YOL006C, strain TOP1, active compounds read low 0.921 | S. cerevisiae deletion strains, locus YOL012C, strain htz1 2.2 | S. cerevisiae deletion strains, locus YOL147C, strain pex11, active compounds read low 0.97 | S. cerevisiae deletion strains, locus YOR001W, strain rrp6, active compounds read low 0.983 | S. cerevisiae deletion strains, locus YOR061W, strain CKA2, active compounds read low 0.985 | S. cerevisiae deletion strains, locus YOR069W, strain VPS5, active compounds read low 0.986 | S. cerevisiae deletion strains, locus YOR070C, strain gyp1, active compounds read low 1.01 | S. cerevisiae deletion strains, locus YOR080W, strain dia2, active compounds read low 1.02 | S. cerevisiae deletion strains, locus YOR083W, strain WHI5, active compounds read low 1 | S. cerevisiae deletion strains, locus YOR106W, strain vam3, active compounds read low 0.995 | S. cerevisiae deletion strains, locus YOR136W, strain idh2, active compounds read low 0.959 | S. cerevisiae deletion strains, locus YOR144C, strain elg1, active compounds read low 0.96 | S. cerevisiae deletion strains, locus YOR231W, strain MKK1, active compounds read low 0.954 | S. cerevisiae deletion strains, locus YOR265W, strain rbl2, active compounds read low 1 | S. cerevisiae deletion strains, locus YOR270C, strain vph1, active compounds read low 0.969 | S. cerevisiae deletion strains, locus YOR290C, strain snf2, active compounds read low 1 | S. cerevisiae deletion strains, locus YOR316C, strain cot1, active compounds read low 0.97 | S. cerevisiae deletion strains, locus YPL051W, strain arl3, active compounds read low 1 | S. cerevisiae deletion strains, locus YPL055C, strain LGE1, active compounds read low 1.04 | S. cerevisiae deletion strains, locus YPL078C, strain atp4, active compounds read low 1.01 | S. cerevisiae deletion strains, locus YPL106C, strain sse1, active compounds read low 1.01 | S. cerevisiae deletion strains, locus YPL240C, strain hsp82, active compounds read low 1.02 | S. cerevisiae deletion strains, locus YPL241C, strain CIN2, active compounds read low 0.995 | S. cerevisiae deletion strains, locus YPL256C, strain CLN2, active compounds read low 0.962 | S. cerevisiae deletion strains, locus YPR119W, strain clb2, active compounds read low 0.971 | S. cerevisiae deletion strains, locus YPR141C, strain kar3, active compounds read low 0.968 | S. cerevisiae deletion strains, locus YPR163C, strain tif3, active compounds read low 0.95 | S. cerevisiae deletion strains, locus YPR167C, strain met16, active compounds read low 0.967 | S. cerevisiae deletion strains, strain wtn01, active compounds read low 0.982 | S. cerevisiae strains, strain wild type, active compounds read low 0.983
active: S. cerevisiae deletion strains, locus YNL307C, strain MCK1, active compounds read low 0.819 | S. cerevisiae deletion strains, locus YOR184W, strain ser1, active compounds read low 0.747
